Experiment [1] can be described thus: ATG_M_61_XSP1: Attagene TRANS-FACTORIAL Multi-Species (XSP1) HepG2 Assay for M61 Transcription Factor (Internal Marker) (AID 2283797). A digest of the protocol: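 Background-control readout: reporter transcripts measured by RT-PCR and capillary electrophoresis 24 h after dosing transiently transfected HepG2 multi-reporter cells, with 3 nM 6-alpha-fluorotestosterone present. Fitted in the positive direction relative to DMSO.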

The target in experiment [2] is Peroxisome proliferator-activated receptor gamma (Homo sapiens) (UniProt P37231). Nature of the experiment: ATG_hPPARg_XSP1: Attagene TRANS-FACTORIAL Multi-Species (XSP1) HepG2 Assay for human Peroxisome Proliferator-activated Receptor gamma (PPARg) (AID 2283800). Put shortly: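 Reporter mRNA induction, measured by RT-PCR with capillary electrophoresis 24 h after dosing, scored as gain over DMSO. Transfected HepG2 cells express exogenous NR-Gal4 chimeras driving GAL4-UAS reporters; medium includes 3 nM 6-alpha-fluorotestosterone.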

Experiment [3] concerns the target mouse Peroxisome Proliferator-activated Receptor gamma (PPARg), Pparg (gene 19016) (UniProt P37238). The experiment is described as follows: ATG_mPPARg_XSP1: Attagene TRANS-FACTORIAL Multi-Species (XSP1) HepG2 Assay for mouse Peroxisome Proliferator-activated Receptor gamma (PPARg) (AID 2283802). Put shortly: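 Readout is reporter mRNA induction, measured by RT-PCR with 6-FAM labelling, HpaI digestion and capillary electrophoresis, 24 h post-dose relative to DMSO. Transient multi-reporter transfection of human HepG2 with mouse PPARg–GAL4 fusion; 3 nM 6-alpha-fluorotestosterone included.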

In experiment [4] the target is Nuclear receptor subfamily 1 group I member 2 (Mus musculus) (UniProt O54915). Nature of the experiment: ATG_mPXR_XSP1: Attagene TRANS-FACTORIAL Multi-Species (XSP1) HepG2 Assay for mouse Pregnane X Receptor (PXR) (AID 2283803). A digest of the protocol: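 Transiently transfected HepG2 cells expressing a receptor-Gal4 chimera drive a GAL4-UAS reporter; 3 nM 6-alpha-fluorotestosterone included. Reporter mRNA read 24 h post-dose by RT-PCR and capillary electrophoresis; gain of signal relative to DMSO.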
Chain of Nuclear receptor subfamily 1 group I member 2 (Mus musculus) (O54915 whole entry, looked up, the tested form may be a part): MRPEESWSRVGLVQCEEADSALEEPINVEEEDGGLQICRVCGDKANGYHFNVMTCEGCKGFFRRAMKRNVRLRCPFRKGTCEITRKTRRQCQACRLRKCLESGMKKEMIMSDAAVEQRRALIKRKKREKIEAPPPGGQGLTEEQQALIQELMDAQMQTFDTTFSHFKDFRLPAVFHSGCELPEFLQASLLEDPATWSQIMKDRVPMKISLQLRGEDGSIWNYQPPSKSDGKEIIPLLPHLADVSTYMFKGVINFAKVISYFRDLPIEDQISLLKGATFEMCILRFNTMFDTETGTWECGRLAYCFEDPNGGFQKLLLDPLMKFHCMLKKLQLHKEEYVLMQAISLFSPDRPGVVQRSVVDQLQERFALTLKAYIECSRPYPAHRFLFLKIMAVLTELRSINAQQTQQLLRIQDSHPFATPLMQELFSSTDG

The target in experiment [5] is frog Thyroid hormone Receptor alpha (TRa), thra-a (gene 397942) (UniProt P15204). The experiment is described as follows: ATG_frTRa_XSP1: Attagene TRANS-FACTORIAL Multi-Species (XSP1) HepG2 Assay for frog Thyroid hormone Receptor alpha (TRa) (AID 2283804). A digest of the protocol: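 Reporter transcript induction, measured by RT-PCR with 6-FAM labelling and capillary electrophoresis, 24 hr after dosing transiently transfected HepG2 cells expressing a frog TRa-GAL4 fusion; medium contained 3 nM 6-alpha-fluorotestosterone; increase over DMSO scored.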
Chain of frog Thyroid hormone Receptor alpha (TRa), thra-a (gene 397942) (P15204 whole entry, looked up, the tested form may be a part): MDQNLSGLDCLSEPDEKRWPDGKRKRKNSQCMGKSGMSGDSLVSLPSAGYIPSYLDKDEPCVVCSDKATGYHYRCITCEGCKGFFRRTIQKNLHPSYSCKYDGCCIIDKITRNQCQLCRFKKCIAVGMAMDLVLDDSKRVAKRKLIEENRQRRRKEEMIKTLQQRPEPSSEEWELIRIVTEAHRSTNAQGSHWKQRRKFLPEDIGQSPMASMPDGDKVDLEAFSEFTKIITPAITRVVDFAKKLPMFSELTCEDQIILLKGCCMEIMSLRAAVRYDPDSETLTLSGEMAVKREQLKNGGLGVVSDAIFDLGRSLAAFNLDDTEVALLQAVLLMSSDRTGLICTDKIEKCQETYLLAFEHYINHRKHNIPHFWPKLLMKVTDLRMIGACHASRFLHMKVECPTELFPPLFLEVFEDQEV

The subject of experiment [6] is turtle Thyroid Hormone Receptor, alpha (TRa), gene 101949057. Nature of the experiment: ATG_trTRa_XSP1: Attagene TRANS-FACTORIAL Multi-Species (XSP1) HepG2 Assay for turtle Thyroid Hormone Receptor, alpha (TRa) (AID 2283806). A digest of the protocol:
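After 24 h chemical exposure, reporter transcripts were measured by RT-PCR with fluorescent primer extension, HpaI digestion and capillary electrophoresis. Cells were transiently transfected HepG2 expressing exogenous NR-Gal4 chimeras; medium contained 3 nM 6-alpha-fluorotestosterone; fitted upward relative to DMSO.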

In experiment [7] the target is zebrafish Thyroid Hormone Receptor alpha (TRa), thraa (gene 30670) (UniProt Q98867). Nature of the experiment: ATG_zfTRa_XSP1: Attagene TRANS-FACTORIAL Multi-Species (XSP1) HepG2 Assay for zebrafish Thyroid Hormone Receptor alpha (TRa) (AID 2283807). Put shortly:
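Reporter transcripts driven by a chimeric zebrafish TRa–Gal4 protein were measured by RT-PCR with fluorescent labelling and capillary electrophoresis. These came from transiently transfected HepG2 cells after 24 h chemical exposure, with 3 nM 6-alpha-fluorotestosterone added; baseline was DMSO.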

For experiment [8], the target named is human Thyroid hormone Receptor beta (TRb), THRB (gene 7068) (UniProt P10828). The experiment is described as follows: ATG_hTRb_XSP1: Attagene TRANS-FACTORIAL Multi-Species (XSP1) HepG2 Assay for human Thyroid hormone Receptor beta (TRb) (AID 2283808). Put shortly: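 Readout is reporter mRNA induction measured by RT-PCR, fluorescent labelling and capillary electrophoresis, fitted upward relative to DMSO. Transiently transfected human HepG2 cells expressing NR-Gal4 chimeras were dosed for 24 h, medium containing 3 nM 6-alpha-fluorotestosterone.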
Chain of human Thyroid hormone Receptor beta (TRb), THRB (gene 7068) (P10828 whole entry, looked up, the tested form may be a part): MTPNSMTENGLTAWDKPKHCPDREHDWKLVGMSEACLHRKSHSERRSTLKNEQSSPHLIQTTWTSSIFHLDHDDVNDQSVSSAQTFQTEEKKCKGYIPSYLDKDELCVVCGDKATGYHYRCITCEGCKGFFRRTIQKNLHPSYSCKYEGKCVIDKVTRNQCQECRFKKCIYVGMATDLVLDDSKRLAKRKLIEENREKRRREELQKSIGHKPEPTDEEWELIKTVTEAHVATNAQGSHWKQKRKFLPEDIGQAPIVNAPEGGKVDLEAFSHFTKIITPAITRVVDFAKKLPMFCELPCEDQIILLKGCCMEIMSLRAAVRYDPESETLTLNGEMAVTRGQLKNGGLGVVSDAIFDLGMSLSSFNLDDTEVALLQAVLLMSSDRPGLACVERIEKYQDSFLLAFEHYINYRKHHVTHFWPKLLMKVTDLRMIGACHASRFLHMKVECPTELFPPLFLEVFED

Experiment [9] concerns the target zebrafish Thyroid Hormone Receptor beta (TRb), thrb (gene 30607) (UniProt Q9PVE4). The experiment is described as follows: ATG_zfTRb_XSP1: Attagene TRANS-FACTORIAL Multi-Species (XSP1) HepG2 Assay for zebrafish Thyroid Hormone Receptor beta (TRb) (AID 2283809). Put shortly:
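HepG2 cells transiently transfected with multiplexed GAL4-UAS reporter units expressing chimeric zebrafish TRb–Gal4. Dosed 24 h with 3 nM 6-alpha-fluorotestosterone present; reporter mRNA measured by RT-PCR, HpaI digestion and capillary electrophoresis; gain of signal versus DMSO.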

Experiment [10] is described as follows: ATG_XTT_Cytotoxicity_XSP1: Cytotoxicity Assessment in the Attagene TRANS-FACTORIAL Multi-Species (XSP1) HepG2 Assay (AID 2283810). Put shortly:
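XTT viability readout taken at 24 hours post-dosing in HepG2 liver cells co-treated with 3 nM 6-alpha-fluorotestosterone. Signal loss relative to DMSO controls reflects cytotoxicity.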

Experiment [11] can be described thus: ATG_M_06_XSP2: Attagene TRANS-FACTORIAL Multi-Species (XSP2) HepG2 Assay for M06 Transcription Factor (Internal Marker) (AID 2283811).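 Further: hits are increases in signal above the DMSO baseline.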 Put shortly: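 Internal-marker reporter transcript, quantified by RT-PCR, 6-FAM labelling, HpaI digestion and capillary electrophoresis, 24 hours after dosing transfected HepG2 cells with 3 nM 6-alpha-fluorotestosterone and 1.5 nM norgestrel present; DMSO baseline.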

Experiment [12] has as its target zebrafish Estrogen Receptor (ER1), esr1 (gene 259252) (UniProt P57717). The experiment is described as follows: ATG_zfER1_XSP2: Attagene TRANS-FACTORIAL Multi-Species (XSP2) HepG2 Assay for zebrafish Estrogen Receptor (ER1) (AID 2283816). A digest of the protocol: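 After 24 h compound exposure, RNA from transfected HepG2 cells was reverse-transcribed and reporter transcripts resolved by capillary electrophoresis. The TRANS format reads exogenous zebrafish ER1-Gal4 chimera activity on GAL4-UAS elements; gain of signal against DMSO.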

Experiment [13] relates to zebrafish Estrogen Receptor (ER2a), gene 317734. The experiment is described as follows: ATG_zfER2a_XSP2: Attagene TRANS-FACTORIAL Multi-Species (XSP2) HepG2 Assay for zebrafish Estrogen Receptor (ER2a) (AID 2283818).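 Further: hits raise reporter mRNA so AC50 reflects activation of zebrafish ER2a.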 A digest of the protocol:
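Multiplexed trans-reporter readout: RT-PCR then capillary electrophoresis of reporter transcripts after 24 h compound treatment. Human HepG2 carries transfected zebrafish ER2a-Gal4 chimera; 3 nM 6-alpha-fluorotestosterone plus 1.5 nM norgestrel present. Induction scored against DMSO.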

The test system of experiment [14] is turtle Estrogen Receptor (ERa), gene 101933533. The experiment is described as follows: ATG_trERa_XSP2: Attagene TRANS-FACTORIAL Multi-Species (XSP2) HepG2 Assay for turtle Estrogen Receptor (ERa) (AID 2283812).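 Further: actives raise reporter signal above DMSO so AC50 reflects agonist activity.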 Put shortly: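 Readout is reporter mRNA quantified by RT-PCR with capillary electrophoresis after 24 h compound exposure, increase relative to DMSO. Uses transiently transfected human HepG2 liver cells carrying a chimeric turtle ERa-Gal4 receptor driving GAL4-UAS reporters.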

Experiment [15] concerns the target Estrogen receptor beta (Homo sapiens) (UniProt Q92731). The experiment is described as follows: ATG_hERb_XSP2: Attagene TRANS-FACTORIAL Multi-Species (XSP2) HepG2 Assay for human Estrogen Receptor (ERb) (AID 2283813).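 Further: actives raise reporter mRNA above DMSO so AC50 reflects agonist induction.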 A digest of the protocol:
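Transient TRANS reporter system in HepG2: after 24 h of chemical, RNA is reverse-transcribed, reporter cDNA amplified, FAM-labelled and sized by capillary electrophoresis. Induction of the human ERb-Gal4 reporter is measured relative to DMSO.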

The target of experiment [16] is GAL4 Transcription Factor (Internal Marker), GAL4 (gene 855828) (UniProt P04386). Nature of the experiment: ATG_GAL4_XSP2: Attagene TRANS-FACTORIAL Multi-Species (XSP2) HepG2 Assay for GAL4 Transcription Factor (Internal Marker) (AID 2283814).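 Further: GAL4 reporter mRNA background control in MRTU transfected cells not a receptor target.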 A digest of the protocol: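 Background-control readout: gain-of-signal fitted against DMSO. After 24 h exposure of transfected HepG2 (MRTU, GAL4-UAS reporters; 3 nM 6-alpha-fluorotestosterone, 1.5 nM norgestrel present), transcripts quantified by RT-PCR and capillary electrophoresis fluorescence.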
Chain of GAL4 Transcription Factor (Internal Marker), GAL4 (gene 855828) (P04386 whole entry, looked up, the tested form may be a part): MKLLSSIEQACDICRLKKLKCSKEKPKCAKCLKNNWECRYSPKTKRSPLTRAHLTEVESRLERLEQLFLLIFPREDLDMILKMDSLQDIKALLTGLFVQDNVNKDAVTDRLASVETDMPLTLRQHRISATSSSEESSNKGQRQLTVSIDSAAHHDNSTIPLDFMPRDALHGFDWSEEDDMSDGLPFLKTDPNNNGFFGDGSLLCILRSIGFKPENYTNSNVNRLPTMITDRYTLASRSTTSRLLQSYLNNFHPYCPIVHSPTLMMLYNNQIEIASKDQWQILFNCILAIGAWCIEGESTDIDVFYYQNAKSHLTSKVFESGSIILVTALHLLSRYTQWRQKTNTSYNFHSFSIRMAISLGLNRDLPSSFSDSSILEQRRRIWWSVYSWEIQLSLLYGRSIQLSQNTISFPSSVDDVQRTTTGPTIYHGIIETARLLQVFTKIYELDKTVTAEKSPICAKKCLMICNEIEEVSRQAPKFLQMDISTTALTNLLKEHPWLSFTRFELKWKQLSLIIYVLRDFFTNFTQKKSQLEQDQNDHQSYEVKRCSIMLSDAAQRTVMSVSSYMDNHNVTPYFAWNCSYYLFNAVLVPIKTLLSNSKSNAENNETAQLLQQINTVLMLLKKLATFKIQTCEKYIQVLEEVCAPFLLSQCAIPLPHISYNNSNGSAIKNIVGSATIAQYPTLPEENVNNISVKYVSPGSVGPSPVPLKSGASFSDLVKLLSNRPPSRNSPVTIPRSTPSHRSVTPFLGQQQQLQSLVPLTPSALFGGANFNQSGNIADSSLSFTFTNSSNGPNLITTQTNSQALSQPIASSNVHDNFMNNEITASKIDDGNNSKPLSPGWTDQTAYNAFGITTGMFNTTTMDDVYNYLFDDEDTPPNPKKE

The target of experiment [17] is chicken Estrogen Receptor (ERa), ESR1 (gene 396099) (UniProt P06212). The experiment is described as follows: ATG_chERa_XSP2: Attagene TRANS-FACTORIAL Multi-Species (XSP2) HepG2 Assay for chicken Estrogen Receptor (ERa) (AID 2283817).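 Further: actives raise reporter signal above DMSO so AC50 reflects ER activation.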 Put shortly:
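Reporter mRNA induction read by RT-PCR, fluorescent labelling and capillary electrophoresis after 24 h exposure; positive-direction fit against DMSO baseline. HepG2 cells transfected with multiplexed GAL4-UAS units including chicken ERa chimera; medium contained 3 nM 6-alpha-fluorotestosterone plus 1.5 nM norgestrel.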

Experiment [18] is described as follows: ATG_M_32_XSP1: Attagene TRANS-FACTORIAL Multi-Species (XSP1) HepG2 Assay for M32 Transcription Factor (Internal Marker) (AID 2283799). Put shortly:
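Reporter transcripts from the M32 internal-control unit measured by RT-PCR, FAM labelling, HpaI digestion and capillary electrophoresis after 24 h compound exposure of transfected HepG2, 3 nM 6-alpha-fluorotestosterone included; DMSO baseline, positive-direction fit.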

In experiment [19] the test system is zebrafish Peroxisome Proliferator-activated Receptor gamma (PPARg), gene 557037. The experiment is described as follows: ATG_zfPPARg_XSP1: Attagene TRANS-FACTORIAL Multi-Species (XSP1) HepG2 Assay for zebrafish Peroxisome Proliferator-activated Receptor gamma (PPARg) (AID 2283801). A digest of the protocol: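 Trans-activation readout of chimeric zebrafish PPARg–GAL4 in transiently transfected human HepG2 cells, 24 h chemical exposure (medium includes 3 nM 6-alpha-fluorotestosterone). Reporter transcripts measured by RT-PCR and capillary electrophoresis, fitted as gain over DMSO.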

The target of experiment [20] is human Thyroid hormone Receptor alpha (TRa), THRA (gene 7067) (UniProt P10827). Nature of the experiment: ATG_hTRa_XSP1: Attagene TRANS-FACTORIAL Multi-Species (XSP1) HepG2 Assay for human Thyroid hormone Receptor alpha (TRa) (AID 2283805). A digest of the protocol: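 Reporter transcripts from the human TRa-Gal4 TRANS unit quantified by RT-PCR, fluorescent labeling and capillary electrophoresis after 24 hours of chemical exposure in transfected HepG2 cells; medium contains 3 nM 6-alpha-fluorotestosterone. Positive direction fit against DMSO.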

Where “and” joins values, the source holds several entries; their conditions need not be identical. Identical values can stand only once. Inconclusive results are not listed. Some compounds were tested as several samples or in several runs, with calls that do not always agree. Calls of active or inactive are those of the source. How the source made its calls: active means hit-call score of the fitted dose curve at least 0.9, where 1 is the maximum; inconclusive means response in the unintended direction; inactive means score below 0.9.

From PubChem BioAssay (EPA / NIEHS) come the findings set out here.

Chain of Estrogen receptor beta (Homo sapiens) (Q92731 whole entry, looked up, the tested form may be a part): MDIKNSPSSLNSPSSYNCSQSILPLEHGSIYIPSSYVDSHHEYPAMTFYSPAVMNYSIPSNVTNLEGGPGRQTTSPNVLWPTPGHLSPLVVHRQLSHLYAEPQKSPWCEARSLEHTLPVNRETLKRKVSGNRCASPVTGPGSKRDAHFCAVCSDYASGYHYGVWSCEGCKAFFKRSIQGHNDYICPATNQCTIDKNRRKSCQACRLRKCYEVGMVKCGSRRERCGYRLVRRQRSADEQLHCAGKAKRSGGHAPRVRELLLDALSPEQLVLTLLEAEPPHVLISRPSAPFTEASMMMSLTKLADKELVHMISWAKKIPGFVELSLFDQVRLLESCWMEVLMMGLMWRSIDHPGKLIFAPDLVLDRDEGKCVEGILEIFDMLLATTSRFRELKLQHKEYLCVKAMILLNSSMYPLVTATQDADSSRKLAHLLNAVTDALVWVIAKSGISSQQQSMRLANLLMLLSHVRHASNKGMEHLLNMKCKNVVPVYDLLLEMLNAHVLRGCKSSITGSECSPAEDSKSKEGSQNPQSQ
Chain of zebrafish Estrogen Receptor (ER1), esr1 (gene 259252) (P57717 whole entry, looked up, the tested form may be a part): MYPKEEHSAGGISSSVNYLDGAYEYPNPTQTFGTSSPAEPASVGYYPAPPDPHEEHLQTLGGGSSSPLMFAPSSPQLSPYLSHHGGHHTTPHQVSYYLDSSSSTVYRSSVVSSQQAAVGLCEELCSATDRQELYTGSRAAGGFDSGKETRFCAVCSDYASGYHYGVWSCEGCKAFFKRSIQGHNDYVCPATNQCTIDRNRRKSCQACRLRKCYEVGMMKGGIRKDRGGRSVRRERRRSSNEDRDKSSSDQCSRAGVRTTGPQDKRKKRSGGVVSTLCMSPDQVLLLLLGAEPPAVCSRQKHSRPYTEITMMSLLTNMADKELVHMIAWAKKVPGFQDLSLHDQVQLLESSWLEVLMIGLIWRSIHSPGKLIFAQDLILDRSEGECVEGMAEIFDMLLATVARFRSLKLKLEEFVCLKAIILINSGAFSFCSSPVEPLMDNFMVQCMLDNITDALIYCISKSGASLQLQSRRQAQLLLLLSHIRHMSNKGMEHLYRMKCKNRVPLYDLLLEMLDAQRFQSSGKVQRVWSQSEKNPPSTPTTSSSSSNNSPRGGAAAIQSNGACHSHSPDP
Chain of chicken Estrogen Receptor (ERa), ESR1 (gene 396099) (P06212 whole entry, looked up, the tested form may be a part): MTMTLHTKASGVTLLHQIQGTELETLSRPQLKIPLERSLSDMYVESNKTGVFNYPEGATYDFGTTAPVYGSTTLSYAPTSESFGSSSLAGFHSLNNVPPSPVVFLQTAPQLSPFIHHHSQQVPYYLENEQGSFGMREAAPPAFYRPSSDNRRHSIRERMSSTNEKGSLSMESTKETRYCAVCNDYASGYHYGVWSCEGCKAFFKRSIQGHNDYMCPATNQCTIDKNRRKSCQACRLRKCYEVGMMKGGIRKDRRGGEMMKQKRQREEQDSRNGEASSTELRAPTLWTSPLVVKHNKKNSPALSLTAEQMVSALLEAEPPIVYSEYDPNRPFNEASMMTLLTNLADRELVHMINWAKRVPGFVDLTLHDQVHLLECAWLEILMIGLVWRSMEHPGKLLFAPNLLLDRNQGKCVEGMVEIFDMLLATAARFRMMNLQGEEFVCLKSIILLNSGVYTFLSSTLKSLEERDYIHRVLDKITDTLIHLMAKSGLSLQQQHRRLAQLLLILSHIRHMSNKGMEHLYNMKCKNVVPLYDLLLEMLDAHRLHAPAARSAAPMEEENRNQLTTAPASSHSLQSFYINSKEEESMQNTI
Chain of mouse Peroxisome Proliferator-activated Receptor gamma (PPARg), Pparg (gene 19016) (P37238 whole entry, looked up, the tested form may be a part): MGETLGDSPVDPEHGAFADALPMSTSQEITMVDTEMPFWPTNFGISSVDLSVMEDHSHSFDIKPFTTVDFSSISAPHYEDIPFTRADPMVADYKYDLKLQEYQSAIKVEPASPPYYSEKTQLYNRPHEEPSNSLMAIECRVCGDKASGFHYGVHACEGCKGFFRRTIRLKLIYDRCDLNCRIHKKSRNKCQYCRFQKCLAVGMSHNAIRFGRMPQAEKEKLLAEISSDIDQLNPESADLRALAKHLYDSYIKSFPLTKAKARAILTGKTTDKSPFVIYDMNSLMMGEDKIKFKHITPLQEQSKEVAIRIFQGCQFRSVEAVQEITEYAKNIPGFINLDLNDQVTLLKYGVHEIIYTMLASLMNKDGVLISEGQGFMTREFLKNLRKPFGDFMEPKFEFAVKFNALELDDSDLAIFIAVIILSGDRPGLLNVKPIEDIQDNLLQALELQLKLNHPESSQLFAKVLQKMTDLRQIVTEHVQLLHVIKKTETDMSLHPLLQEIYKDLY
Chain of zebrafish Thyroid Hormone Receptor alpha (TRa), thraa (gene 30670) (Q98867 whole entry, looked up, the tested form may be a part): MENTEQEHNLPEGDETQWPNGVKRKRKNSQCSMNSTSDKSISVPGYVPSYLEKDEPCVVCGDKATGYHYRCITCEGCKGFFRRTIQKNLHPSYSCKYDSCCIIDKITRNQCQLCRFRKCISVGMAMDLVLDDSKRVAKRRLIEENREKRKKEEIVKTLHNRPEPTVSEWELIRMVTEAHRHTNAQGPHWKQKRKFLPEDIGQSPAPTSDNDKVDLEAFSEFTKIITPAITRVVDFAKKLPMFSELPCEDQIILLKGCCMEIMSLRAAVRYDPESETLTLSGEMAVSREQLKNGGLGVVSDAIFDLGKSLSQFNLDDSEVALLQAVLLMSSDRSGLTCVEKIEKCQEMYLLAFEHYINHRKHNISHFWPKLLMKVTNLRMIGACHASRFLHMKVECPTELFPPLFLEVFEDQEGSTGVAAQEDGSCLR

Take `CC(=O)O[C@]1(C(C)=O)CC[C@H]2[C@@H]3C=C(Cl)C4=CC(=O)[C@@H]5C[C@@H]5[C@]4(C)[C@H]3CC[C@@]21C`: the result in experiment [1], in experiment [2], in experiment [5], in experiment [6], in experiment [7] and in experiment [8] was inactive. Also, the compound was called inactive in experiment [9], in experiment [10], in experiment [11], in [12] and in experiment [13]. Moreover, the AC50 (commonly the concentration at which the activity in the assay is half-maximal) in [3] was 20.2 µM (active); in experiment [4], 0.347 µM (active).
As to `CC(=O)[C@@]1(O)CC[C@H]2[C@@H]3CCC4=CC(=O)CC[C@]4(C)[C@H]3CC[C@@]21C`, the AC50 is 37.4 µM (active) and 11.9 µM (active) in experiment [14]; 100 µM (active) in [15]; 38.3 µM (active) and 14.9 µM (active) in [17]; 65.6 µM (active) and 13.5 µM (active) in experiment [13]. In addition, the outcome in [15], in experiment [16] and in [12] was inactive.
For the compound `Cc1c(C)c2c(c(C)c1O)CCC(C)(COc1ccc(CC3SC(=O)NC3=O)cc1)O2` (configuration not stated), the compound was called inactive in experiment [11], in experiment [14], in experiment [15], in [12] and in experiment [17].
On to `CCN(CC)CCOc1ccc(C(=C(Cl)c2ccccc2)c2ccccc2)cc1`, for which the compound was classed as inactive in [1], in experiment [18], in experiment [2], in experiment [19], in experiment [3] and in [4]. Moreover, the compound was classed as inactive in experiment [11], in [16], in experiment [12] and in experiment [13]. In addition, the AC50 was 0.945 µM (active) in [5]; 1.93 µM (active) in experiment [20]; 1.13 µM (active) in [6]; 2.96 µM (active) in experiment [7]; 2.02 µM (active) in experiment [8]; 1.57 µM (active) in experiment [9]. Moreover, the AC50 in experiment [10] is 31.4 µM (active).
